According to PubChem BioAssay (Tox21):
Several values for one entry are separate records, joined by “and”; a condition that tells them apart may be missing. Equal values may be shown once. Results filed as inconclusive are left out. Where a call stands in place of a potency, no number is given. The source holds several records for some structures; these can differ, active in one and inactive in another. Activity calls are given as the source filed them. Unless noted, calls come from the whole dose curve.

Experiments:
[1] = qHTS assay to identify small molecule agonists of the vitamin D receptor (VDR) signaling pathway - cell viability counter screen (AID 743224; active = well fitted curve in the direction sought with a large enough effect in the repeat runs; an effect the other way counts as inactive or inconclusive; note: nearly all actives have a fitted effect of over 50% in size; note: potency is the fitted concentration of half-maximal effect)
Summary of the method: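 VDR-bla cell line, quantitative HTS format; 16 h compound incubation (37C, 5% CO2); ATP-based CellTiter-Glo luminescence measured in the reporter assay wells.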

[2] = qHTS assay to identify small molecule antagonists of the vitamin D receptor (VDR) signaling pathway - cell viability counter screen (AID 743225; active = well fitted curve in the direction sought with a large enough effect in the repeat runs; an effect the other way counts as inactive or inconclusive; note: nearly all actives have a fitted effect of over 50% in size)
Summary of the method: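 Read-out: CellTiter-Glo luminescence measured 30 min after reagent addition at room temperature. Cells were VDR-bla HEK 293T exposed 16 h at 37C, 5% CO2, to compound with 3 nM final calcitriol agonist.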

[3] = qHTS assay to identify small molecule agonists of the NFkB signaling pathway (AID 1159509; active = well fitted curve in the direction sought with a large enough effect in the signal ratio in the repeat runs, not every such curve was filed as active; the % refers to the signal ratio; note: series mostly up to about 61 µM)
Summary of the method: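 ME-180 NFkB-bla, 2,000 cells/well, overnight plating; cpd pinned in DMSO, 5 h 37 C; B/G FRET substrate 1.5 h RT; ex 405, em 460/530 nm.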

[4] = qHTS assay to identify small molecule agonists of the NFkB signaling pathway - cell viability counter screen (AID 1159515); note: series mostly up to about 61 µM; nearly all actives have a fitted effect of over 55% in size
Summary of the method: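 Viability in NFkB-bla ME-180 cells was measured by CellTiter-Glo luminescence, 30 min room temperature, in wells already treated 5 hr with compounds and read for reporter FRET.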

[5] = qHTS assay to identify small molecule agonists of the endoplasmic reticulum stress response signaling pathway (AID 1159516; active = well fitted activation curve with a large enough effect in the signal ratio in the repeat runs, not every such curve was filed as active; the % refers to the signal ratio)
Summary of the method: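 ER stress element reporter (bla) in HeLa. 1,500 cells/well, overnight attachment; 5 hr compound; 2 hr RT substrate; dual-emission fluorescence.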

[6] = qHTS assay to identify small molecule agonists of the endoplasmic reticulum stress response signaling pathway - cell viability counter screen (AID 1159517); note: nearly all actives have a fitted effect of over 50% in size; note: potency is the fitted concentration of half-maximal effect
Summary of the method: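 HeLa cells carrying an ESRE-driven beta-lactamase reporter receive compound for 5 hr at 37 C. Cell viability is then gauged with CellTiter-Glo by luminescence, 30 min at room temperature.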

[7] = qHTS assay to identify small molecule antagonists of the retinoid-related orphan receptor gamma (ROR-gamma) signaling pathway - cell viability counter screen (AID 1159520; active = well fitted curve in the direction sought with a large enough effect in the repeat runs; an effect the other way counts as inactive or inconclusive; note: nearly all actives have a fitted effect of over 50% in size)
Summary of the method: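 Cytotoxicity was read from cellular ATP (CellTiter-Glo luminescence) after 16 hr at 37 C with 1 uM doxycycline induction. The inducer was added 2 hr after compound transfer to Tet-on ROR gamma CHO cells.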

[8] = target: Nuclear receptor ROR-gamma (Homo sapiens) (UniProt P51449); test: qHTS assay to identify small molecule antagonists of the retinoid-related orphan receptor gamma (ROR-gamma) signaling pathway (AID 1159521; active = well fitted curve in the direction sought with a large enough effect in the repeat runs; an effect the other way counts as inactive or inconclusive; note: nearly all actives have a fitted effect of over 50% in size; note: potency is the fitted concentration of half-maximal effect)
Summary of the method: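 CHO Tet-on RORγ, RORE-luc reporter. Cpd 2 h pre-incubation, then dox hyclate 1 uM final, 16 h, 37 C/5% CO2. ONE-Glo luminescence; decrease = antagonist.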

[9] = qHTS assay to identify small molecule agonists of the AP-1 signaling pathway - cell viability counter screen (AID 1159525); note: nearly all actives have a fitted effect of over 55% in size
Summary of the method: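 Luminescent ATP readout (Cell Titer Glo, 30 min RT), normalised to DMSO and tetra n-octyl ammonium bromide controls. Cells were ME-180 AP-1-bla in 0.5% dialyzed FBS Opti-MEM, with a 5 h, 37 °C compound exposure.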

[10] = qHTS assay to identify small molecule agonists of the AP-1 signaling pathway (AID 1159526)

Row | SMILES | Potency [1] | outcome [2] | outcome [3] | outcome [4] | outcome [5] | Potency [6] | outcome [7] | Potency [8] | outcome [9] | Potency [10]
1 | CCOC(=O)C(C)(C)Oc1ccc(Cl)cc1 | inactive | inactive | inactive | inactive | inactive | inactive | inactive | inactive | inactive | inactive
2 | COc1ccccc1O | inactive | inactive | inactive | inactive | inactive | inactive | inactive | inactive | inactive | inactive
3 | CC(C)(C)NCC(O)c1ccc(O)c(CO)c1 (stereo not drawn) | inactive | inactive | inactive | inactive | inactive | inactive | inactive | inactive | inactive | inactive
4 | C[C@]12C[C@H](O)[C@H]3[C@@H](CCC4=CC(=O)CC[C@@]43C)[C@@H]1CC[C@@H]2C(=O)CO | inactive | inactive | inactive | inactive | inactive | inactive | inactive | 48.6 µM (active) and inactive | inactive | inactive
5 | CCCCOC(=O)CCCCCCCCC(=O)OCCCC | inactive | inactive | inactive | inactive | inactive | inactive | inactive | inactive | inactive | inactive
6 | c1ccc2[nH]c(-c3cscn3)nc2c1 | inactive | inactive | inactive | inactive | inactive | inactive | inactive | inactive | inactive | inactive
7 | N[C@@H](Cc1c[nH]c2ccc(O)cc12)C(=O)O | inactive | inactive | inactive | inactive | inactive | inactive | inactive | inactive | inactive | inactive
8 | CCCCCCCCOc1ccc(C(=O)c2ccccc2)c(O)c1 | inactive and 49 µM (active) | inactive | inactive | inactive | inactive | inactive | inactive | inactive | inactive | inactive
9 | Nc1cccc(N)c1 | inactive | inactive | inactive | inactive | inactive | inactive | inactive | inactive | inactive | inactive
10 | O=C(OCc1ccccc1)c1ccccc1 | inactive | inactive | inactive | inactive | inactive | inactive | inactive | inactive | inactive | inactive
11 | CCOCCO | inactive | inactive | inactive | inactive | inactive | inactive | inactive | inactive | inactive | inactive
12 | Cc1cccc(Nc2cc(Cl)nc(SCC(=O)O)n2)c1C | inactive | inactive | inactive | inactive | inactive | inactive | inactive | inactive | inactive | inactive
13 | Cc1c(N(C)C)c(=O)n(-c2ccccc2)n1C | inactive | inactive | inactive | inactive | inactive | inactive | inactive | inactive | inactive | inactive
14 | CC1(C)O[C@@H]2[C@@H](CO[C@@]3(COS(N)(=O)=O)OC(C)(C)O[C@@H]23)O1 | inactive | inactive | inactive | inactive | inactive | inactive | inactive | inactive | inactive | inactive
15 | COC(=O)C1CCC(C(=O)OC)CC1 (stereo not drawn) | inactive | inactive | inactive | inactive | inactive | inactive | inactive | inactive | inactive | inactive
16 | CC(=O)CCC(C)C | inactive | inactive | inactive | inactive | inactive | inactive | inactive | inactive | inactive | inactive
17 | CCN1CCCC1=O | inactive | inactive | inactive | inactive | inactive | inactive | inactive | inactive | inactive | inactive
18 | COc1ccc(C(=O)c2ccccc2)c(O)c1 | inactive | inactive | inactive | inactive | inactive | inactive | inactive | inactive | inactive | inactive
19 | CC1=NN(c2ccccc2)C(=O)C1 | inactive | inactive | inactive | inactive | inactive | inactive | inactive | inactive | inactive | inactive
20 | Cc1cnc(NC(=O)C2=C(O)c3ccccc3S(=O)(=O)N2C)s1 | – | – | inactive | inactive | inactive | inactive | inactive | inactive | inactive | inactive
21 | C=C(C)OC(C)=O | inactive | inactive | inactive | inactive | inactive | inactive | inactive | inactive | inactive | inactive
22 | CCCCOCCOCCOC(C)=O | inactive | inactive | inactive | inactive | inactive | inactive | inactive | inactive | inactive | inactive

Row | SMILES | Potency [1] | outcome [2] | outcome [3] | outcome [4] | outcome [5] | Potency [6] | outcome [7] | Potency [8] | outcome [9] | Potency [10]
23 | CN/C(=C\[N+](=O)[O-])NCCSCc1ccc(CN(C)C)o1 | inactive | inactive | inactive | inactive | inactive | inactive | inactive | inactive | inactive | inactive
24 | CC(=O)Oc1ccccc1C(=O)O | inactive | inactive | inactive | inactive | inactive | inactive | inactive | inactive | inactive | inactive
25 | C#C[C@]1(O)CC[C@H]2[C@@H]3CCc4cc(O)ccc4[C@H]3CC[C@@]21C | inactive | inactive | inactive | inactive | inactive | inactive | inactive | 30.4 µM (active) and inactive | inactive | inactive
26 | N[C@@H](Cc1c[nH]c2ccccc12)C(=O)O | inactive | inactive | inactive | inactive | inactive | inactive | inactive | inactive | inactive | inactive
27 | CC(C)Cc1ccc(C(C)C(=O)O)cc1 (stereo not drawn) | – | – | inactive | inactive | inactive | inactive | inactive | inactive | inactive | inactive
28 | CCCCC/C(C=O)=C\c1ccccc1 | inactive | inactive | inactive | inactive | inactive | inactive | inactive | inactive | inactive | inactive
29 | CCn1cc(C(=O)O)c(=O)c2ccc(C)nc21 | inactive | inactive | inactive | inactive | inactive | inactive | inactive | inactive | inactive | inactive
30 | CC1=C(/C=C/C(C)=C/C=C/C(C)=C/C(=O)O)C(C)(C)CCC1 | inactive | inactive | inactive | inactive | inactive | 43.7 µM (active) | inactive | inactive | inactive | inactive
31 | OCCCc1ccccc1 | inactive | inactive | inactive | inactive | inactive | – | inactive | inactive | inactive | inactive
32 | CC(=O)c1ccc(S(=O)(=O)NC(=O)NC2CCCCC2)cc1 | inactive | inactive | inactive | inactive | inactive | – | inactive | inactive | inactive | inactive
33 | NC(=O)NO | inactive | inactive | inactive | inactive | inactive | – | inactive | inactive | inactive | inactive
34 | NCCNc1cccc2ccccc12 | inactive | inactive | inactive | inactive | inactive | inactive | inactive | – | inactive | inactive
35 | CO[C@H]1C=CO[C@@]2(C)Oc3c(C)c(O)c4c(O)c(c(/C=N/N5CCN(C)CC5)c(O)c4c3C2=O)NC(=O)/C(C)=C\C=C[C@H](C)[C@H](O)[C@@H](C)[C@@H](O)[C@@H](C)[C@H](OC(C)=O)[C@@H]1C | inactive | inactive | inactive | inactive | inactive | – | inactive | inactive | inactive | inactive
36 | CCc1cc(C(N)=S)ccn1 | inactive | inactive | inactive | inactive | inactive | – | inactive | inactive | inactive | inactive
37 | COC(=O)c1ccc(C=O)cc1 | inactive | inactive | inactive | inactive | inactive | – | inactive | inactive | inactive | inactive
38 | CCCCCCCCCCCCCCCCCC(=O)OCC(O)CO (stereo not drawn) | inactive | inactive | inactive | inactive | inactive | inactive | inactive | inactive | inactive | inactive
39 | CC(C)CC(C)CC(O)CC(C)C (stereo not drawn) | inactive | inactive | inactive | inactive | inactive | inactive | inactive | inactive | inactive | inactive
40 | CCN(CC)CCOC(=O)c1ccc(N)cc1 | inactive | inactive | inactive | inactive | inactive | inactive | inactive | inactive | inactive | inactive
41 | Cc1cccc(C)c1O | inactive | inactive | inactive | inactive | inactive | inactive | inactive | inactive | inactive | inactive
42 | CCCCCCCC(=O)OCC(O)CO (stereo not drawn) | inactive | inactive | inactive | inactive | inactive | inactive | inactive | inactive | inactive | inactive
43 | Cc1c(N(C)CS(=O)(=O)O)c(=O)n(-c2ccccc2)n1C | inactive | inactive | inactive | inactive | inactive | – | inactive | inactive | inactive | inactive
